Experimental data taken from the supplement of paper PMC6555819.

Columns and labels:
Test in all cases: PBM binding z-score (relative to random genomic background probes); higher = stronger binding; sequences stand for … in GC…GCGATTGACAGCGTAGAATGAAGG
[1] = system: RARb homodimer (NR concentration 270 nM)
Summary of the method: (§1)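 Custom Agilent 4×180K protein-binding microarrays carried double-stranded probes, each with a 34-nt variable region. These regions held direct-repeat seeds, single-nucleotide variants, half-site ablations and random human genomic background sequences. Ligand-free nuclear receptor dimers were incubated on the arrays for 1 h, antibodies against each partner (one per run) detected binding, and scanned fluorescence was regression-normalized. Binding z-scores take the random background probes as reference.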

[2] = system: RARg:RXRa (NR concentration 270 nM, RXRa partner concentration 90 nM)
Summary of the method: as §1

[3] = system: RARg homodimer (NR concentration 270 nM)
Summary of the method: as §1

[4] = system: RXRa DBDmut IVT, anti-RXR (DBD mutation: RXRa K156A/R161A, NR concentration 90 nM)
Summary of the method: as §1

[5] = system: RXRa homodimer (NR concentration 180 nM)
Summary of the method: as §1

[6] = system: THRa:RXRa (NR concentration 90 nM, RXRa partner concentration 90 nM)
Summary of the method: as §1

[7] = system: THRa homodimer (NR concentration 90 nM)
Summary of the method: as §1

[8] = system: VDR:RXRa (NR concentration 270 nM, RXRa partner concentration 90 nM)
Summary of the method: as §1

[9] = system: VDR homodimer (NR concentration 270 nM)
Summary of the method: as §1

Sequence	PBM binding z-score [1]	PBM binding z-score [2]	PBM binding z-score [3]	PBM binding z-score [4]	PBM binding z-score [5]	PBM binding z-score [6]	PBM binding z-score [7]	PBM binding z-score [8]	PBM binding z-score [9]
CGTCCAATGTCAGAGAGGTCAGTGAATGCCGAGT	4.14	3.35	3.8	1.27	2.57	2.75	1.37	5.22	2.91
ATCTCTAGGTAAAGATAGTTCGGTGAATGCAAAT	-0.015	0.125	0.491	0.0249	-0.171	0.322	0.197	0.244	0.151
TCTTGTCGATCAACAGGAGGTTAAGAAAGATCGA	0.439	0.322	0.198	0.168	0.805	0.59	-0.736	0.427	-0.499
TCTGCTAGGTCAACGATGGACAGCTAATCTGCTA	2.79	3.82	4.71	0.955	2.5	2.86	0.203	1.21	-0.736
GGAACGAGGGCAAGTTGAAAGCAGAGTTTGATGG	1.57	1.12	1.98	2.41	0.747	1.12	0.0724	0.74	1.92
TCGAGTCGGTTAGGGGCATTCAGAATGGCGTCGA	0.345	-0.19	-0.321	0.196	0.0404	1.38	-0.39	0.541	1.12
TCGAGTAGGTTTGGGGCATTCAGAATGGCGTCGA	0.408	-0.658	-0.913	0.194	-0.158	0.0533	0.0117	-0.0942	-0.0123
TCTATTAGTTGAAGGGCAGCCGACGAGTCCGTTT	0.841	0.303	0.318	1.74	0.258	0.00646	0.0713	0.97	1.27
ATCGAAAGGTCGAATGTGAGTATACCCACCCGAA	2.63	3.91	3.72	1.77	4.23	2.01	-0.0283	2.84	1
TCTCGGAGGACACGAAGGCCAGAGCTTTCCAGAG	1	0.605	1.84	0.482	0.00493	1.43	0.215	-0.411	-0.212
AGATGTAGGTTAAGGGTCATTCAGGTTGGTTCGC	4.06	4.87	3.79	2.18	6.66	3.64	2.06	5.59	4.78
CGAACTAGGTCAAGGTCAAAGTCGGTTTGTGCCA	4.96	5.97	6.77	3.12	5.78	4.11	3.7	4.97	4.23
GCTCGGAAGACAAGGTCAGAGCTTTGTCCGTAGA	2.34	2.28	1.86	0.349	2.11	2.52	0.95	0.859	0.19
TAGCCTAGGTGATGGGCCAGTATACCACGCGAAC	-0.0783	-0.276	-0.196	-1.47	-0.236	-0.153	-0.23	-0.726	-0.76
GGAGCGAGGGCAAGTTGATAGCAGAGTTTGATGG	1.55	1.41	1.95	2.04	0.51	0.876	0.0322	0.407	1.48
TCGAGTAGGTTACCAATGGGGCGTTCAGCTTTCT	0.227	0.184	0.225	0.454	0.239	-0.0946	-0.39	-0.111	-0.531
TCTATCAGTTGAAGGGCAACCGACGAGTCCGTTT	1.44	0.695	0.748	1.11	0.849	0.16	0.0373	1.07	1.44
TCATATAGGTAGATGCTAGGTGAAAGTCCGATCT	0.362	0.127	0.207	1.14	0.611	0.969	0.547	0.638	0.276
TCGAGTAGGTTACCAATGGGGCATTGAGCTTTCT	0.567	1.1	0.221	0.408	0.672	0.145	-0.895	-0.0858	-0.64
TTACCAATGTGAGCTGAGGTCGTTGATCCAACTC	0.861	0.247	-0.299	0.122	0.752	3.25	1.54	1.78	2.7
CCGACTGTGGCAAGGTTACCATAACGCACAGCCA	1.13	0.293	0.461	0.0244	0.97	1.2	0.526	0.0735	0.243
TCATATAGGTAAACCGGTGAAAGTCCGTAAGTTA	0.357	0.195	0.0982	1.45	0.746	0.262	0.203	0.87	0.541
TCATATAGATAAATGCTAGGTGAAAGTCCGATCT	0.00895	0.12	0.317	1.66	0.786	0.626	0.378	0.736	0.203
AGAATGAGGTTGCCAAAGATCAGGGAAACGCTTG	-0.195	0.266	0.336	0.261	0.9	0.855	-0.384	0.143	-0.0161
